AmpC detergent: AmpC beta-lactamase inhibition with detergent present | AmpC hydrolysis of nitrocefin, absorbance 480 nm, 0.01% Triton | P00811 | hit rate 0.041% among 370,000 | AID 485294 | Potency, µM (titrated, usually from 114 µM), usual class: inhibitors; note: nearly all actives have a fitted effect of over 25% in size
Target sequence (P00811 whole entry, looked up): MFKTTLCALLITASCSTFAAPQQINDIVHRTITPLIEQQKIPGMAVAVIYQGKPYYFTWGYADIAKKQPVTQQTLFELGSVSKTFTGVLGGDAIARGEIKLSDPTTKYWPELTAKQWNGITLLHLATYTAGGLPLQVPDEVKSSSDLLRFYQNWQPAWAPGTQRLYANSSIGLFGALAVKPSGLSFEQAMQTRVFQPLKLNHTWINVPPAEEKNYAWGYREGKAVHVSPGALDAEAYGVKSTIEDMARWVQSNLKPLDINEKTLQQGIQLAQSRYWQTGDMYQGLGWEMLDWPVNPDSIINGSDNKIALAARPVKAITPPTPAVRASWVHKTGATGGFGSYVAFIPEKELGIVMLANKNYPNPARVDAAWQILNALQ
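20 mM phosphate pH 7.0 + 0.01% (detergent screen) or 0.0001% Triton X-100; 5.3 nM AmpC reagent; cpd preinc 15 min RT; nitrocefin (800 uM stock) to start; A480 q20 s × 4 min; Activity was normalised to no-enzyme and no-compound control wells.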
AmpC no deterg: inhibitors of E. coli AmpC beta-lactamase without detergent; Potency, µM (series often up to 57.1 µM), hits mostly inhibitors; AID 485341; AmpC nitrocefin hydrolysis, absorbance 480 nm, 0.0001% Triton; P00811; hit rate 0.52% among 330,000; note: nearly all actives have a fitted effect of over 20% in size
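20 mM phosphate pH 7.0 + 0.01% (detergent screen) or 0.0001% Triton X-100; 5.3 nM AmpC reagent; cpd preinc 15 min RT; nitrocefin (800 uM stock) to start; A480 q20 s × 4 min; Activity was normalised to no-enzyme and no-compound control wells.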
NS1 inh: inhibitors of influenza NS1 protein function; Potency, µM (highest dose often 46.1 µM); hit rate 0.4% among 270,000; calls by dose curve; note: actives are rising curves; nearly all actives have a fitted effect of over 50% in size
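S. cerevisiae expressing influenza A NS1, grown in glucose, washed, then diluted 1:100 into pH 6.0 -URA galactose medium with 23 nl compound. Growth recovery read as OD600; NS1-free strain serves as control.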
Cycloheximide cs: counter-screen for Shiga toxin inhibitors: cycloheximide protein synthesis inhibition. AID 2314. cell reporter, cycloheximide protein synthesis inhibition counterscreen. max response, %. hit rate 12% among 300,000; in the data active = max response mostly above about 13%, no sharp cut-off; inactive = mostly below about 14%; note: read at 38.3 µM for the half of the compounds with a filed dose
Shiga inhibitor: inhibitors of Shiga toxin in Vero cells. Vero cells, Shiga toxin protein synthesis inhibition reporter. inhibition, % at 38.7 µM. hit rate 9.2% among 290,000; in the data active = inhibition mostly above about 28%, no sharp cut-off; inactive = mostly below about 43%
Large screens that a line does not name were inactive. This excerpt belongs to a sample that is enriched for hits. Unless noted, calls come from the whole dose curve; as a rule, active = well fitted curve in the direction sought with a large enough effect; inconclusive = small, poorly fitted or top-dose-only effect, or another doubt; inactive = no such curve, though single readings can be large; an effect the other way counts as inactive or inconclusive.

COc1ccc(C(=O)Nc2nc3nc(C)c(Cl)c(=O)n3[nH]2)cc1	none (no result: AmpC no deterg, NS1 inh, Cycloheximide cs, Shiga inhibitor)
Cc1cccc(C(=O)NCCc2ccccc2)c1	Cycloheximide cs 61.1, Shiga inhibitor 88.4
CCCc1cc(-c2nc(-c3ccc(Br)cc3)cs2)ccn1	Cycloheximide cs 22
CCN(CC)C(=O)c1ccc(COc2ccccc2Cl)o1	Cycloheximide cs 21
C=CCOc1cccc(C2C(C(=O)c3ccco3)=C(O)C(=O)N2Cc2cccnc2)c1 (stereo not drawn)	NS1 inh inconclusive
Cc1ccc(N2C(=O)CSC23C(=O)N(CC(=O)NCc2ccccc2)c2ccccc23)cc1C (stereo not drawn)	none (no result: AmpC no deterg, NS1 inh, Cycloheximide cs, Shiga inhibitor)
O=C(NCCC1=CCCCC1)c1cnccn1	Cycloheximide cs 20
O=C(CCn1cnc(-c2ccccc2)c1-c1ccccc1)N/N=C/c1ccccc1O	none
Cc1cc(/C=C(/C#N)c2cccc(F)c2)c(C)n1-c1cccnc1	AmpC detergent inconclusive, Cycloheximide cs 45, Shiga inhibitor 59
O=c1c(Br)c(Br)cnn1-c1ccccc1	none
C/C(=N/NC(=O)c1ccco1)c1cccc(NC(=O)c2ccc(C)s2)c1	AmpC detergent inconclusive, Cycloheximide cs 56, Shiga inhibitor 68
Cc1cccc(Nc2ncnc3c2cnn3C)c1	none
CCn1c(SCC(=O)Nc2ccc(F)cc2)nnc1C1CC1	AmpC detergent inconclusive, Cycloheximide cs 19
CCOC(=O)c1c(-c2ccc(C)cc2)csc1NC(=O)c1ccc(C(C)(C)C)cc1	none (no result: AmpC no deterg, NS1 inh, Cycloheximide cs, Shiga inhibitor)
COc1ccc(-c2nnc(-c3ccccc3)o2)cc1OC	AmpC detergent inconclusive, Cycloheximide cs 51, Shiga inhibitor 53
C/C(=N\n1nnnc1Nc1ccccc1)c1ccc(N)cc1	Cycloheximide cs 26
FC(F)(F)c1cnc(COc2ccc(Cl)cc2Cl)c(Cl)c1	Cycloheximide cs 17.1, Shiga inhibitor 66.0
COc1ccc(-n2c(=O)c3c(c4cc(OC)ccc4n3C)n(Cc3c(F)cccc3Cl)c2=O)cc1	none (no result: AmpC no deterg, NS1 inh, Cycloheximide cs, Shiga inhibitor)
CCOC(=O)Nc1ccc2c(COC(=O)CNS(=O)(=O)c3cccc(Br)c3)cc(=O)oc2c1	AmpC detergent inconclusive
COc1ccc(C(=O)OCC[N+]2(C)CCOCC2)cc1	none (no result: NS1 inh)
CC(C)Sc1nnc(NC(=O)c2ccco2)s1	Cycloheximide cs 35, Shiga inhibitor 114
CCN1CCN(CCNC(=O)CCc2c(C)c3c(C)nn(-c4ccccc4)c3n(C)c2=O)CC1	none
CC(C)OC(=O)c1ccc(NC(=O)CSc2nc3ncccc3[nH]2)cc1	Cycloheximide cs 23, Shiga inhibitor 46
CCOc1ccccc1C(=O)N/N=C/c1c[nH]c2ccccc12	none (no result: NS1 inh)
Cc1cc2c(Nc3cccc(O)c3)ncnc2s1	Cycloheximide cs 19
CCCCOCP(=O)(CC)COCCCC	AmpC detergent inconclusive
CCCOc1ccc(N2C(=O)CC(N3CC=C(c4ccccc4)CC3)C2=O)cc1 (stereo not drawn)	none
Cc1ccc(C(=O)CSc2nsc(C)c2C#N)cc1	AmpC no deterg 0.25µM, Cycloheximide cs 30, Shiga inhibitor active
Cc1cc(C)c(NC(=O)C[C@H](CC(=O)O)c2cccc3ccccc23)c(C(=O)N2CCC3(CCCC3)CC2)c1	NS1 inh 10µM (no result: AmpC detergent, AmpC no deterg, Cycloheximide cs, Shiga inhibitor)
CC(/C=N/N1CCN(c2ccccn2)CC1)=C\c1ccccc1	Cycloheximide cs 23, Shiga inhibitor 47
CC1(C)Cc2c(cnn2-c2ccccc2)C(NC(=O)CCCn2cncn2)C1 (stereo not drawn)	Cycloheximide cs 24.4
CCOC(=O)C1(Cc2cccc(Cl)c2)CCCN(C(=O)CN2C(=O)CSC2=O)C1 (stereo not drawn)	AmpC detergent inconclusive, Cycloheximide cs 36, Shiga inhibitor 46
COc1ccccc1-c1nnc(NC(C)=O)s1	Cycloheximide cs 38, Shiga inhibitor 49
NC(=O)c1ccc(C(F)(F)F)n(Cc2ccc(F)c(F)c2)c1=O	none (no result: NS1 inh)
CCOc1ccc(S(=O)(=O)NCc2cccn2Cc2cccc(C)c2)cc1	none (no result: AmpC no deterg, NS1 inh, Cycloheximide cs, Shiga inhibitor)
COc1ccc(C2=Nn3c(nnc3-c3cc(OC)ccc3OC)SC2)c(OC)c1	none (no result: AmpC detergent, AmpC no deterg, NS1 inh)
Cn1c(=O)c2cc(S(=O)(=O)Nc3ccc4c(c3)OCO4)ccc2n(C)c1=O	none
C#CCn1c(=O)c2c(nc(/C=C/c3cccc(OC)c3)n2C)n(CCCO)c1=O	none (no result: AmpC detergent, AmpC no deterg, NS1 inh)
CN(Cc1ccccc1)C(=O)CN1CCN(S(=O)(=O)c2ccc(Cl)c(Cl)c2)CC1	none (no result: NS1 inh, Cycloheximide cs, Shiga inhibitor)
Cc1nn(C)c2ncc(C(=O)c3cc(F)ccc3O)cc12	none
CCOC(=O)C1(Cc2ccccc2C)CCCN(C(=O)c2cc(CC)nn2C)C1 (stereo not drawn)	none
COc1ccc2sc(NC(=O)CC(C)C)nc2c1	Cycloheximide cs 39.1, Shiga inhibitor 94.0
COc1ccc2c(CCNC(=O)Nc3ccccc3)c[nH]c2c1	none
CSc1ccccc1NC(=O)c1cc(-c2ccco2)on1	Cycloheximide cs 18, Shiga inhibitor 55
CCCCn1c2ccccc2c2nnc(SCC(=O)Nc3ccc(NC(C)=O)cc3)nc21	none (no result: AmpC no deterg, NS1 inh, Cycloheximide cs, Shiga inhibitor)
C/C(=N/NC(=O)c1ccc(Br)o1)c1ccncc1	Cycloheximide cs 74, Shiga inhibitor 60
Cc1ccc(NC(=O)CSc2nnc(-c3ccccc3C)o2)cc1C	none
O=C1C([N+](=O)[O-])=C(O)c2cccc3cccc1c23	AmpC detergent inconclusive, Cycloheximide cs 11
O=C(Nc1ccc(N2CCCC2)cc1)c1ccc(Br)o1	Cycloheximide cs 58, Shiga inhibitor 71
C(/C=C/c1ccccc1)=N/N1CCN(c2ccccc2)CC1	Cycloheximide cs 16
O=C(CNC(=O)c1ccc(Br)o1)NNC(=O)c1ccc(Br)cc1	none (no result: NS1 inh, Cycloheximide cs, Shiga inhibitor)
CCC(C)c1ccc(NC(=O)NCc2cccnc2)cc1 (stereo not drawn)	Cycloheximide cs 26.2
CC(=O)c1ccc2noc(-c3ccc(Cl)cc3)c2c1	none (no result: NS1 inh)
Nc1ccccc1-c1nnc(-c2ccc(-c3ccccc3)cc2)o1	Cycloheximide cs 47, Shiga inhibitor 43
Cc1ccc(C)c(N2CCN(C3(c4ccccc4)C(=O)c4ccccc4C3=O)CC2)c1	none (no result: AmpC no deterg, NS1 inh, Cycloheximide cs, Shiga inhibitor)
Cc1ccc(C(=O)N/N=C\c2ccccc2[N+](=O)[O-])cn1	Cycloheximide cs 23 (no result: NS1 inh)
CCCSc1nsc(NC(=O)C(c2ccccc2)c2ccccc2)n1	none
CC(C)c1cc(C(=O)N/N=C/c2cccnc2)cs1	AmpC no deterg inconclusive, Cycloheximide cs 21, Shiga inhibitor 41
CC1(C)CCC(=O)N2CC[C@H]3C[C@H](OC(=O)Nc4ccc(Br)cc4)C[C@@H]1[C@H]32	AmpC detergent inconclusive, Cycloheximide cs 22
CC(C)(C)c1nnc(NC(=O)c2ccc3c(c2)OCO3)s1	Cycloheximide cs 39, Shiga inhibitor 170
COc1ccc(O)c(C(=O)CC(=O)c2ccc(F)cc2)c1	Cycloheximide cs 20
COc1ccccc1CNC(=O)CCCn1c(=O)c2cccn2c2ccccc21	none (no result: AmpC no deterg, NS1 inh, Cycloheximide cs, Shiga inhibitor)
CCc1ccc(N2CCn3c2nc2c3c(=O)n(Cc3cccc(C)c3)c(=O)n2C)cc1	none (no result: AmpC no deterg, NS1 inh, Cycloheximide cs, Shiga inhibitor)
O=C(c1ccc2c3n(nc2c1)-c1ccccc1CO3)N1CCOCC1	Cycloheximide cs 31, Shiga inhibitor 58
CCc1[nH]nc(C(=O)N/N=C/c2ccncc2)c1C	Cycloheximide cs 24, Shiga inhibitor 50

Compound activity: PubChem BioAssay, National Center for Advancing Translational Sciences (NCATS)
